This note sets out measurements from ChEMBL document CHEMBL1961873, “Compounds: GSK PKIS; Assays: Nanosyn kinase panel” (2012).

A word on the inhibition: it is the change of the read-out against control, counted positive when it falls.

The structures appear in SMILES notation.

Assay [1] addresses Sphingosine kinase 1 (Homo sapiens) (UniProt Q9NYA1). The settings on record: at 1 µM.
Assay [2] addresses T1, Sphingosine kinase 2 (Homo sapiens) (UniProt Q9NRA0).
T1 sequence (whole entry): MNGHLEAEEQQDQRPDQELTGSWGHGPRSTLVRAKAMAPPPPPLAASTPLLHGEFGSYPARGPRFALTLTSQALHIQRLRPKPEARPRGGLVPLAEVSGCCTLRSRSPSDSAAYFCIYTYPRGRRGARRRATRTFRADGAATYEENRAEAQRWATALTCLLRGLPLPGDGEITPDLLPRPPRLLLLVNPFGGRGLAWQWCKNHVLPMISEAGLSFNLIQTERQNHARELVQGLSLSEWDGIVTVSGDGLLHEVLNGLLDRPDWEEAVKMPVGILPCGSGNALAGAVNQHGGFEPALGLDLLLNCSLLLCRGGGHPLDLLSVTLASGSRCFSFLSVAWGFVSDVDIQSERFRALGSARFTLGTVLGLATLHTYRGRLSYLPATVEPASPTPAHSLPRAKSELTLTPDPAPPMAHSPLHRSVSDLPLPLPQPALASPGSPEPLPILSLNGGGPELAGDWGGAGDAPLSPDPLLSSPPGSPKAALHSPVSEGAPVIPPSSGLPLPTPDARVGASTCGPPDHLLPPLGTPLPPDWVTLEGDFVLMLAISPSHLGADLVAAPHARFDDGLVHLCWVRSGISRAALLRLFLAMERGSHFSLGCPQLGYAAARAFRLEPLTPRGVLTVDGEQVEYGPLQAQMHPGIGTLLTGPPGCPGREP
The settings on record: at 0.1 µM.

The target of assay [3] is T1, Sphingosine kinase 2 (Homo sapiens). To be noted: at 1 µM.
For assay [4], the target named is Casein kinase II subunit alpha (Homo sapiens) (UniProt P68400). The settings on record: at 0.1 µM.
Chain of Casein kinase II subunit alpha (Homo sapiens) (P68400 whole entry, looked up): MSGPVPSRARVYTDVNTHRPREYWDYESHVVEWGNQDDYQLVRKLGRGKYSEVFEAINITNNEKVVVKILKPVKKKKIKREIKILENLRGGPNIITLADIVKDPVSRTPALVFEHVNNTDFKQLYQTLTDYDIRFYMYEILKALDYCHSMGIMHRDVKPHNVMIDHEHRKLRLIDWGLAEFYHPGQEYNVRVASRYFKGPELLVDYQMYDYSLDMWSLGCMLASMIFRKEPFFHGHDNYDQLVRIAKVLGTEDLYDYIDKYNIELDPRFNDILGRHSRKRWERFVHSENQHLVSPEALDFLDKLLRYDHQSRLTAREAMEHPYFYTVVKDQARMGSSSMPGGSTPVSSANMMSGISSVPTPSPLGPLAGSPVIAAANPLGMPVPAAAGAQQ
Assay [5] has the same target. The settings on record: at 1 µM.
Assay [6] has as its target T2, Inhibitor of nuclear factor kappa-B kinase subunit alpha (Homo sapiens) (UniProt O15111).
T2 sequence (whole entry): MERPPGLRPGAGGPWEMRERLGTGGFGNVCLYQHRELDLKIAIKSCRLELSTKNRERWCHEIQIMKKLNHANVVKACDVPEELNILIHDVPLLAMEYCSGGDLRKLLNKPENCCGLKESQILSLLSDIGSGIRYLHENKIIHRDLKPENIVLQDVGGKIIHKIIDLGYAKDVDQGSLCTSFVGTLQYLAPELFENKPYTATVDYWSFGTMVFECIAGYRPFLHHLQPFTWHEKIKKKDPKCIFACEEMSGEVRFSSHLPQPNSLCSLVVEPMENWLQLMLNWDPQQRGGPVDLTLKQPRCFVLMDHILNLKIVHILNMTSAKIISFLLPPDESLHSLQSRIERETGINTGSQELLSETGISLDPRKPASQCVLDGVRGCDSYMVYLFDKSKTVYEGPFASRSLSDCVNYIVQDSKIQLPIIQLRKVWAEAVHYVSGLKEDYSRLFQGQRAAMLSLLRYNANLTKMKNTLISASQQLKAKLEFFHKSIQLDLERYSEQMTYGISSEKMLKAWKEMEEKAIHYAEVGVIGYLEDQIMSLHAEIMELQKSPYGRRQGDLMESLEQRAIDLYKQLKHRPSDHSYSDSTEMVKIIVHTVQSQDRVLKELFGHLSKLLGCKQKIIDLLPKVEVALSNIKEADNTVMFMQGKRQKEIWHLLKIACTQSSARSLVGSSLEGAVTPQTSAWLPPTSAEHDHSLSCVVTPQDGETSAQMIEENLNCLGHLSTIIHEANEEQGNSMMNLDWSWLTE
To be noted: at 0.1 µM.

Assay [7] has as its target T2, Inhibitor of nuclear factor kappa-B kinase subunit alpha (Homo sapiens). To be noted: at 1 µM.
For assay [8], the target named is T3, Inhibitor of nuclear factor kappa-B kinase subunit beta (Homo sapiens) (UniProt O14920).
T3 sequence (whole entry): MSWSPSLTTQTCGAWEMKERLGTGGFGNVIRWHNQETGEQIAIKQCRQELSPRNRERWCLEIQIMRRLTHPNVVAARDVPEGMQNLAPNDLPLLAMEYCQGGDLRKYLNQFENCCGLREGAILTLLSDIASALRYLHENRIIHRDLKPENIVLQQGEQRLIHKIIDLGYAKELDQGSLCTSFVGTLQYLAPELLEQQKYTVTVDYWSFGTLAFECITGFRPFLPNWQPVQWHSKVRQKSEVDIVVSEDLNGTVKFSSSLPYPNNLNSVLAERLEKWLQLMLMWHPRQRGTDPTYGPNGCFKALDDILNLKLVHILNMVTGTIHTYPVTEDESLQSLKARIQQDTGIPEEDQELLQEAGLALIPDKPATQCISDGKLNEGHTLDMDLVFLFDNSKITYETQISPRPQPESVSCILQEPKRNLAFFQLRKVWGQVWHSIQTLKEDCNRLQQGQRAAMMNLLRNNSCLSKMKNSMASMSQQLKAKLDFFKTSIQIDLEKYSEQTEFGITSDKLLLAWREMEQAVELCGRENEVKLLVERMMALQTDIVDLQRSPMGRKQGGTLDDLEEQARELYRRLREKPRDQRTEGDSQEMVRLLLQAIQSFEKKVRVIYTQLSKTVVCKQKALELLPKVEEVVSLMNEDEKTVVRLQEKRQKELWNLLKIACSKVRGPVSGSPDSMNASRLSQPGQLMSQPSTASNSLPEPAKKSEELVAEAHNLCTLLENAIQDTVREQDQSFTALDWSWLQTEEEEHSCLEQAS
The settings on record: at 0.1 µM.

Assay [9] deals with T3, Inhibitor of nuclear factor kappa-B kinase subunit beta (Homo sapiens). The settings on record: at 1 µM.
The target of assay [10] is T4, Inhibitor of nuclear factor kappa-B kinase subunit epsilon (Homo sapiens) (UniProt Q14164).
T4 sequence (whole entry): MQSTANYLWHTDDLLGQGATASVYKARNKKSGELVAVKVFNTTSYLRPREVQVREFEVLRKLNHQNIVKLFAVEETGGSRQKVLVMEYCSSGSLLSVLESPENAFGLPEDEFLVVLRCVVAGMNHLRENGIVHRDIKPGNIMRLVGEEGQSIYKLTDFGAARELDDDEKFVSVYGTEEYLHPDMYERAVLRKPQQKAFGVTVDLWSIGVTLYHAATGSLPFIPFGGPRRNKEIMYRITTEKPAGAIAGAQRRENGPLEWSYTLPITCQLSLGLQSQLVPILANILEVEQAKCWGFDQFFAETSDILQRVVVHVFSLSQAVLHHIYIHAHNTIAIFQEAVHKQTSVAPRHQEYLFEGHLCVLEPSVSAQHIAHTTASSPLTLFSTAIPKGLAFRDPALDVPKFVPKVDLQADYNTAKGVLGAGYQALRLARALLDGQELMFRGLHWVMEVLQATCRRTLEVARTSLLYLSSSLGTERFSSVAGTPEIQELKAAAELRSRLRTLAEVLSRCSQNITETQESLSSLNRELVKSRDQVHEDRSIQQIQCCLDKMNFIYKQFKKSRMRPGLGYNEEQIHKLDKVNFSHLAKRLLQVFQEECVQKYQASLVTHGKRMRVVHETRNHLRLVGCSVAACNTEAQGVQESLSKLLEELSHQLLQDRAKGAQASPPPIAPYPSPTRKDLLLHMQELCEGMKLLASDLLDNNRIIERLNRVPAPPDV
To be noted: at 0.1 µM.

The target of assay [11] is T4, Inhibitor of nuclear factor kappa-B kinase subunit epsilon (Homo sapiens). To be noted: at 1 µM.
For assay [12], the target named is T5, Serine/threonine-protein kinase Nek1 (Homo sapiens) (UniProt Q96PY6).
T5 sequence (whole entry): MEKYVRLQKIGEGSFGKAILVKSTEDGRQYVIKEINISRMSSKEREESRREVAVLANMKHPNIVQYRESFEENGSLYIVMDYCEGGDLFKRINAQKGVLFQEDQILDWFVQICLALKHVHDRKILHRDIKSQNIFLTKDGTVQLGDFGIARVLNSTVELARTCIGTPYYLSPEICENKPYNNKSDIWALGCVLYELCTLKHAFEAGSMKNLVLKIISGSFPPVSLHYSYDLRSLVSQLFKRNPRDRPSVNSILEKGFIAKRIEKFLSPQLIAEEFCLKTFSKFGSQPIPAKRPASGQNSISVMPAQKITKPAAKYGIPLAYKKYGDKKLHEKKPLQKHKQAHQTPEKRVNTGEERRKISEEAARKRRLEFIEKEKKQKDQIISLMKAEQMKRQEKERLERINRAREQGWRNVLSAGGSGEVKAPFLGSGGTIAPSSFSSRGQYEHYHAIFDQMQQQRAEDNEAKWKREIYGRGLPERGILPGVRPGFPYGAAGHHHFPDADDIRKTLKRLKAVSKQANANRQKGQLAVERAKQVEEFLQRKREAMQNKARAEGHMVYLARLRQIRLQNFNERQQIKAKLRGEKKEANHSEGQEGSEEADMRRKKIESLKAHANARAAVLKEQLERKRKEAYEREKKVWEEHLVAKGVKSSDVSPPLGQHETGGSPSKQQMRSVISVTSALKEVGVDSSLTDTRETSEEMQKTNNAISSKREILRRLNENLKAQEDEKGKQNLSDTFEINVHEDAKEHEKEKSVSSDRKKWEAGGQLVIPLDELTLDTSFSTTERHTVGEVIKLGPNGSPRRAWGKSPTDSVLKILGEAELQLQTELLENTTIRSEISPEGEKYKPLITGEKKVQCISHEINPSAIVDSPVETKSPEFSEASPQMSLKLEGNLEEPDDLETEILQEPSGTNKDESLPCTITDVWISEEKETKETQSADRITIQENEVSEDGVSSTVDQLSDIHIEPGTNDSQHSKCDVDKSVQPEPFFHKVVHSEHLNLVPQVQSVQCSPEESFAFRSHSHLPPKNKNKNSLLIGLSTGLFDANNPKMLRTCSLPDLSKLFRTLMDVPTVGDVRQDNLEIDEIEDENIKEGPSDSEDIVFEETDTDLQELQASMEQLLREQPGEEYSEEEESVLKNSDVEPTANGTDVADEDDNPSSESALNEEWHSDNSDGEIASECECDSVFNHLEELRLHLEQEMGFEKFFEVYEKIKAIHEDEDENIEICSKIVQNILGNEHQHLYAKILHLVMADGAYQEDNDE
The settings on record: at 0.1 µM.

The target of assay [13] is T5, Serine/threonine-protein kinase Nek1 (Homo sapiens). The settings on record: at 1 µM.
The target in assay [14] is T6, Serine/threonine-protein kinase Nek2 (Homo sapiens) (UniProt P51955).
T6 sequence (whole entry): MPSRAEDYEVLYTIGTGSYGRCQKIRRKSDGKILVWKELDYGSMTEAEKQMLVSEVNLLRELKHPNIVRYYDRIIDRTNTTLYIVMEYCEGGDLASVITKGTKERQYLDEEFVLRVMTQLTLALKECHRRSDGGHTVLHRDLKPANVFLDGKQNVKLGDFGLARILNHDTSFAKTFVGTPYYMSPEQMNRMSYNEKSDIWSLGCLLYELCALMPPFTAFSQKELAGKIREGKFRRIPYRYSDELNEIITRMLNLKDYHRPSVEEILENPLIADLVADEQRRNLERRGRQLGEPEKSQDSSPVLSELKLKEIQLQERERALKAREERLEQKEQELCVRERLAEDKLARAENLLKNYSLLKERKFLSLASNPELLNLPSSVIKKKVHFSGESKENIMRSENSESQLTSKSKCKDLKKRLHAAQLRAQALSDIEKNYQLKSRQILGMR
To be noted: at 0.1 µM.

For assay [15], the target named is T6, Serine/threonine-protein kinase Nek2 (Homo sapiens). The settings on record: at 1 µM.
In assay [16] the target is Serine/threonine-protein kinase Nek6 (Homo sapiens) (UniProt Q9HC98). To be noted: at 0.1 µM.
Chain of Serine/threonine-protein kinase Nek6 (Homo sapiens) (Q9HC98 whole entry): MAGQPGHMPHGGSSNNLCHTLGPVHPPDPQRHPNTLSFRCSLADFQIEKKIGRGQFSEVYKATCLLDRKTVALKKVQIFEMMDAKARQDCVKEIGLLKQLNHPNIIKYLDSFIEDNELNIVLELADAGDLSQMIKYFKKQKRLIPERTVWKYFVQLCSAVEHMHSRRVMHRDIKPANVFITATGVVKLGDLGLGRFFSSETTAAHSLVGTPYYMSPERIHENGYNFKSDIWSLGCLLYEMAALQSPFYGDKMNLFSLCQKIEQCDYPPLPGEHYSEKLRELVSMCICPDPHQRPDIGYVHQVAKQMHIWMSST
The target is the same in assay [17]. The settings on record: at 1 µM.
For assay [18], the target named is Serine/threonine-protein kinase Nek7 (Homo sapiens) (UniProt Q8TDX7). To be noted: at 0.1 µM.
Chain of Serine/threonine-protein kinase Nek7 (Homo sapiens) (Q8TDX7 whole entry, looked up): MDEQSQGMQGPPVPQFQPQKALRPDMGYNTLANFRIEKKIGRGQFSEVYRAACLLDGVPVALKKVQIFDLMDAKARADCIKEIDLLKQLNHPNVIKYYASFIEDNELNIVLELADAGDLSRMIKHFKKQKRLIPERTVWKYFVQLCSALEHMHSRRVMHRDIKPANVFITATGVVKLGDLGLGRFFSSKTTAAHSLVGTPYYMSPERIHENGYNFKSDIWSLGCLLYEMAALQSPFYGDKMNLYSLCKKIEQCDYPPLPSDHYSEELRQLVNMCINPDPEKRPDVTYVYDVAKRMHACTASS
Assay [19] shares this target. To be noted: at 1 µM.
The target of assay [20] is T7, Serine/threonine-protein kinase Nek9 (Homo sapiens) (UniProt Q8TD19).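 Note: reported value is the mean percent inhibition of NEK9.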
T7 sequence (whole entry): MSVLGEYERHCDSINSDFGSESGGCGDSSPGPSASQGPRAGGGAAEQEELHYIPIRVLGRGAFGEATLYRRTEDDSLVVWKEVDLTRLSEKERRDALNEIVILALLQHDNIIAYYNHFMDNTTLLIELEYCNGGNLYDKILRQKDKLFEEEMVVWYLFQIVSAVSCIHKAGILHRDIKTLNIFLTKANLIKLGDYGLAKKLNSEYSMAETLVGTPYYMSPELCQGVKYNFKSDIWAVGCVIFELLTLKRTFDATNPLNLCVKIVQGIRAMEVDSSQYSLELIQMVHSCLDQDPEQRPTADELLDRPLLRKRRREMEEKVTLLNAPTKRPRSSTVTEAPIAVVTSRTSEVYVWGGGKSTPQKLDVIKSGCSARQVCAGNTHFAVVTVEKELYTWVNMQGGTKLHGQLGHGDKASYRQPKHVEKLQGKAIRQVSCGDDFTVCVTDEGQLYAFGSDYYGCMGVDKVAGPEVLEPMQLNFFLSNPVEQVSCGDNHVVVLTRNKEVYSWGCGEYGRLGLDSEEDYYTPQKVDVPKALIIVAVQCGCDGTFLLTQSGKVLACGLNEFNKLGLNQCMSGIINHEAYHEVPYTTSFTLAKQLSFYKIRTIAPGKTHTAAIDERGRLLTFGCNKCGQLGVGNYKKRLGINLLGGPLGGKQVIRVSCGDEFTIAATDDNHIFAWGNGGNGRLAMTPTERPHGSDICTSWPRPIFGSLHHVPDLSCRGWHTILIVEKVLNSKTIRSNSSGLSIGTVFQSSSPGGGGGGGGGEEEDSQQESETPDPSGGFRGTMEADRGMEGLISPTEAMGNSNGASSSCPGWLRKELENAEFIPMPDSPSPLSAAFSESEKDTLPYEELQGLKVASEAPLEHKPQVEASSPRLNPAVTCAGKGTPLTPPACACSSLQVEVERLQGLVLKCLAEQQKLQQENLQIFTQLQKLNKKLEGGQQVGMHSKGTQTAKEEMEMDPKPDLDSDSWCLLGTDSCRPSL
The settings on record: at 0.1 µM.

Chain of Sphingosine kinase 1 (Homo sapiens) (Q9NYA1 whole entry): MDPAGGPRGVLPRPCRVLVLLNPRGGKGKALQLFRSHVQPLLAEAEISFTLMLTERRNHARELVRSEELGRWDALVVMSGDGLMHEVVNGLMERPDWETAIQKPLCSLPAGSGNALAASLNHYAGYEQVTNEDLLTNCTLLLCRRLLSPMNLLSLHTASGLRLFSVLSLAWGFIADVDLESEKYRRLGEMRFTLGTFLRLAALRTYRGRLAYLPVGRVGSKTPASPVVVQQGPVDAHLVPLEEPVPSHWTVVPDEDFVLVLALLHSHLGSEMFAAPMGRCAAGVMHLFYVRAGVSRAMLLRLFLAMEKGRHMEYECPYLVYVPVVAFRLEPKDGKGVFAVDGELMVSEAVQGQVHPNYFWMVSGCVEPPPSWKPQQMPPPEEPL

For the compound `CS(=O)(=O)CCNCc1ccc(-c2ccc3ncnc(Nc4ccc(OCc5cccc(C(F)(F)F)c5)cc4)c3c2)o1`, the inhibition in assay [1] worked out at 0.32%; in assay [2] it was 0.1%; in [3], 0.04%; in [4] it was 5.1%; in assay [5], 4.66%; in assay [6], 3.34%. Moreover, the inhibition was 4.53% in assay [7]; 4.47% in [8]; 8.68% in [9]; 4.74% in assay [10]; 4.77% in assay [11]; 3.08% in assay [12]. Further, the inhibition in assay [13] was determined as 8.21%; in assay [14], 7.25%; in assay [15] it was 6.57%; in [16] it was 0.78%; in assay [17] it was 4.95%; in assay [18], 2.96%. Moreover, the results for the inhibition in assay [19] and in assay [20] were 7.52% and 4.02%, respectively.
